PubChem BioAssay (Tox21)
Where “and” joins values, the source holds several entries; their conditions need not be identical. Identical values can stand only once. Inconclusive results are not listed. Entries that show only a call come without a potency. Some structures have more than one record in an assay (separate samples or runs), and their calls can disagree. Calls of active or inactive are those of the source. Unless noted, calls come from the whole dose curve; as a rule, active = well fitted curve in the direction sought with a large enough effect in the repeat runs; inconclusive = weak or mixed curves; inactive = no such curve, though single readings can be large; an effect the other way counts as inactive or inconclusive.

Columns and labels:
[1] = qHTS assay to identify aromatase inhibitors - cell viability counter screen (AID 743084);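 note: cells stimulated with testosterone during compound exposure; nearly all actives have a fitted effect of over 55% in size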; note: potency is the fitted concentration of half-maximal effect
[2] = biological target: Aryl hydrocarbon receptor (Homo sapiens) (UniProt P35869); assay: qHTS assay to identify small molecule that activate the aryl hydrocarbon receptor (AhR) signaling pathway (AID 743085);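 note: HG2L7.5c1 human HepG2 liver cells with stably integrated DRE-driven firefly reporter; series mostly up to about 70 µM; nearly all actives have a fitted effect of over 15% in size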
Chain of Aryl hydrocarbon receptor (Homo sapiens) (P35869 whole entry, looked up): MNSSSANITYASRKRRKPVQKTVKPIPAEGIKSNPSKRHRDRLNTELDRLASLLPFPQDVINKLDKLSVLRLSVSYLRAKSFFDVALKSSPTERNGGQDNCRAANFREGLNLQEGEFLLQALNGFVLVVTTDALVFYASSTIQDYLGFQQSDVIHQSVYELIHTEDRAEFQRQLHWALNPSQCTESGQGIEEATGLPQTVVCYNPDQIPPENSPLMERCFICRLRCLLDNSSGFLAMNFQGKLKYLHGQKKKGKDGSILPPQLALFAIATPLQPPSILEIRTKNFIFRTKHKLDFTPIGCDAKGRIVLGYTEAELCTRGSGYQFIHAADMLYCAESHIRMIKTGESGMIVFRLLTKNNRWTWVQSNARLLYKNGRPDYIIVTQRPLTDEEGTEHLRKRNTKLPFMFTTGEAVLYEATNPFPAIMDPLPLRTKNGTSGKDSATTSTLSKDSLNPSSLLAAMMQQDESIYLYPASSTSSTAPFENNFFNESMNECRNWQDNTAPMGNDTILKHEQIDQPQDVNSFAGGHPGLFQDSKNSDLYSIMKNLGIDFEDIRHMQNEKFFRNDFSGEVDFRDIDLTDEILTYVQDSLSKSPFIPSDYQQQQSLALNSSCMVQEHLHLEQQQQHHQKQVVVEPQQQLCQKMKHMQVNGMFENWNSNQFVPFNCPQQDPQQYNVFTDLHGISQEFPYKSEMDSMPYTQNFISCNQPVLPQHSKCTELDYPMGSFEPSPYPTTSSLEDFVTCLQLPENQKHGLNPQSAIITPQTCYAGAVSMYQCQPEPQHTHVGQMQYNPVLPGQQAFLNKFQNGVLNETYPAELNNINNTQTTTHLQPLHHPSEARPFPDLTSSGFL
Method in brief: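 A multiplexed format paired cell viability (CellTiter-Fluor fluorescence) with AhR-dependent luciferase output (ONE-Glo luminescence) in the same wells of HepG2 DRE-luc cells after 24 h compound exposure at 37C.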

[3] = qHTS assay to identify small molecule that activate the aryl hydrocarbon receptor (AhR) signaling pathway - cell viability counter screen (AID 743086); note: nearly all actives have a fitted effect of over 45% in size; note: potency is the fitted concentration of half-maximal effect
Method in brief: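 HepG2-AhR-luc (HG2L7.5c1) cells, 4000/well, treated 24 h at 37 C with compound; viability measured as CellTiter-Fluor fluorescence after 30 min in the same wells as the luciferase read.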

[4] = qHTS assay to identify small molecule antagonists of the peroxisome proliferator-activated receptor gamma (PPARg) signaling pathway - cell viability counter screen (AID 743194); settings: Potency: co-treated with 50 nM rosiglitazone; note: nearly all actives have a fitted effect of over 55% in size; note: potency is the fitted concentration of half-maximal effect
Method in brief: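 Cytotoxicity counter screen in PPARg-bla HEK293H cells, same wells as reporter assay. Compounds plus 50 nM rosiglitazone (final) for 17 h at 37 C, then viability read by CellTiter-Glo luminescence.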

[5] = qHTS assay for small molecule agonists of the antioxidant response element (ARE) signaling pathway (AID 743202; active = well fitted activation curve with a large enough effect in the signal ratio in the repeat runs, not every such curve was filed as active; the % refers to the signal ratio; note: potency is the fitted concentration of half-maximal effect)
Method in brief: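 Agonist mode reporter screen: HepG2 cells with ARE-controlled beta-lactamase are incubated with test compounds for 16 h at 37 C, and beta-lactamase activity is measured as fluorescence of cleaved B/G FRET substrate.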

[6] = qHTS assay for small molecule agonists of the antioxidant response element (ARE) signaling pathway - cell viability counter screen (AID 743203; calls by dose curve; note: nearly all actives have a fitted effect of over 55% in size; note: potency is the fitted concentration of half-maximal effect)
Method in brief: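 Following 16 hrs of compound treatment at 37C, HepG2 cells with an ARE-controlled beta-lactamase gene were lysed with CellTiter-Glo. Luminescence was read after 30 min at room temperature.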

[7] = qHTS assay for small molecule activators of the heat shock response signaling pathway - cell viability counter screen (AID 743209); note: nearly all actives have a fitted effect of over 50% in size
Method in brief: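 Readout: CellTiter-Glo luminescence, 30 min at room temperature. System: HSE-bla HeLa cells, 1500/well, plated overnight. Treatment: compounds in DMSO, 5 h at 37 C.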

[8] = qHTS assay to identify small molecule agonists of the peroxisome proliferator-activated receptor delta (PPARd) signaling pathway - cell viability counter screen (AID 743211); note: nearly all actives have a fitted effect of over 55% in size; note: potency is the fitted concentration of half-maximal effect
Method in brief: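 Tox21 library compounds, delivered in DMSO, were incubated 17 h with PPARd-bla HEK293H cells; cytotoxicity was taken from CellTiter-Glo luminescence read 30 min after reagent addition.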

[9] = qHTS assay to identify small molecule agonists of the farnesoid-X-receptor (FXR) signaling pathway - cell viability counter screen (AID 743218); note: nearly all actives have a fitted effect of over 45% in size; note: potency is the fitted concentration of half-maximal effect
Method in brief: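 Parallel cytotoxicity test: compound-treated (16 h, 37 C) HEK 293T FXR-bla reporter cells were lysed with CellTiter-Glo and luminescence recorded.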

[10] = qHTS assay to identify small molecule antagonists of the farnesoid-X-receptor (FXR) signaling pathway - cell viability counter screen (AID 743221; active = well fitted cell-killing curve with a large enough effect in the repeat runs, not every such curve was filed as active; note: nearly all actives have a fitted effect of over 50% in size; note: potency is the fitted concentration of half-maximal effect)
Method in brief: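 Cytotoxicity is taken from ATP luminescence (CellTiter-Glo, 30 min, room temperature) in FXR-bla HEK 293T cells previously incubated 16 h at 37 C with compound and chenodeoxycholic acid at 50 uM final.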

[11] = qHTS assay for small molecule activators of the heat shock response signaling pathway (AID 743210; active = well fitted activation curve with a large enough effect in the signal ratio in the repeat runs, with a control signal flat, not every such curve was filed as active; the % refers to the signal ratio;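 note: HeLa cells with beta-lactamase reporter driven by heat shock elements; series mostly up to about 63 µM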)
Method in brief: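 Quantitative high-throughput format using an engineered HeLa line in which heat shock response elements drive beta-lactamase; after 5 h with compound, cells received a B/G FRET substrate and fluorescence was read.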

[12] = qHTS assay to identify small molecule antagonists of the peroxisome proliferator-activated receptor delta (PPARd) signaling pathway - cell viability counter screen (AID 743213); note: nearly all actives have a fitted effect of over 50% in size; note: potency is the fitted concentration of half-maximal effect
Method in brief: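 In this counter screen, HEK293H cells carrying a UAS-beta-lactamase reporter are co-treated with test compounds and 300 nM L165041 (final) for 17 h at 37 C; cell viability is quantified by CellTiter-Glo luminescence.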

[13] = biological target: Vitamin D3 receptor (Homo sapiens) (UniProt P11473); assay: qHTS assay to identify small molecule agonists of the vitamin D receptor (VDR) signaling pathway (AID 743222; calls by dose curve)
Chain of Vitamin D3 receptor (Homo sapiens) (P11473 whole entry, looked up): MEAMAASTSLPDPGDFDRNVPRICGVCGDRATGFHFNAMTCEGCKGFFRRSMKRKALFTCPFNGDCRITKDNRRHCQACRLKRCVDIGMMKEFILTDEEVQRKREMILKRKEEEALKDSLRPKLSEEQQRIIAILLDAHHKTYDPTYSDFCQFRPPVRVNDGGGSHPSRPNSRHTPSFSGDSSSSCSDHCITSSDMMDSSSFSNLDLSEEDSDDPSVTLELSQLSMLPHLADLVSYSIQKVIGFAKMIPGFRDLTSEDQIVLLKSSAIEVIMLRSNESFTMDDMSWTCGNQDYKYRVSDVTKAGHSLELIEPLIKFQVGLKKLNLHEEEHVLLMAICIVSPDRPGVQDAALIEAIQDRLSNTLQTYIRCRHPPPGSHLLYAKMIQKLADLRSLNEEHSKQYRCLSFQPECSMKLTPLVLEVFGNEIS
Method in brief: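 In VDR-bla cells, compound-induced beta-lactamase expression is quantified by FRET substrate fluorescence. Treatment lasts 16 h at 37C; substrate develops 2 h at room temperature.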

[14] = biological target: Vitamin D3 receptor (Homo sapiens) (UniProt P11473); assay: qHTS assay to identify small molecule antagonists of the vitamin D receptor (VDR) signaling pathway (AID 743223; active = well fitted inhibition curve with a large enough effect in the signal ratio in the repeat runs, not every such curve was filed as active; the % refers to the signal ratio)
Method in brief: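 Quantitative HTS in VDR-bla reporter cells stimulated with 1alpha,25-dihydroxyvitamin D3, 3 nM final. Compound exposure 16 h, 37C, 5% CO2. Read-out: beta-lactamase FRET substrate fluorescence, 2 h RT.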

[15] = biological target: Bile acid receptor (Homo sapiens) (UniProt Q96RI1); assay: qHTS assay to identify small molecule agonists of the farnesoid-X-receptor (FXR) signaling pathway (AID 743220; active = well fitted activation curve with a large enough effect in the signal ratio in the repeat runs, not every such curve was filed as active; the % refers to the signal ratio)
Chain of Bile acid receptor (Homo sapiens) (Q96RI1 whole entry, looked up): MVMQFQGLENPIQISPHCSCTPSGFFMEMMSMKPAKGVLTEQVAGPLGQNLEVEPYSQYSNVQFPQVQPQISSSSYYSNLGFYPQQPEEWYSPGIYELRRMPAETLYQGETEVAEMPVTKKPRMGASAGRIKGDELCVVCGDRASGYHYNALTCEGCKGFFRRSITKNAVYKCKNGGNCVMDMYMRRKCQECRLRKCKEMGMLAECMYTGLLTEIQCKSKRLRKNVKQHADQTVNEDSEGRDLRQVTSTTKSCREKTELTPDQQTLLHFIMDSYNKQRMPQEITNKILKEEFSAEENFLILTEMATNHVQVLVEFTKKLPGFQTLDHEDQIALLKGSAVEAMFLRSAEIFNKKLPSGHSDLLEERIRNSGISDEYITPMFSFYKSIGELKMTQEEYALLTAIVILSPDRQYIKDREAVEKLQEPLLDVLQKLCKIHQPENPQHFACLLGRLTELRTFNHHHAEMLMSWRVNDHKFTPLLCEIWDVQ
Method in brief: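 Beta-lactamase reporter under UAS control in GeneBLAzer FXR HEK 293T cells (5000/well) measured with LiveBLAzer FRET substrate after 2 h at room temperature. Compound exposure lasted 16 h at 37C.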

[16] = biological target: Peroxisome proliferator-activated receptor delta (Homo sapiens) (UniProt Q03181); assay: qHTS assay to identify small molecule antagonists of the peroxisome proliferator-activated receptor delta (PPARd) signaling pathway (AID 743215; active = well fitted inhibition curve with a large enough effect in the signal ratio in the repeat runs, not every such curve was filed as active; the % refers to the signal ratio;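 note: cells stimulated with agonist L165041 at 300 nM final during compound exposure; series mostly up to about 62 µM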)
Chain of Peroxisome proliferator-activated receptor delta (Homo sapiens) (Q03181 whole entry, looked up): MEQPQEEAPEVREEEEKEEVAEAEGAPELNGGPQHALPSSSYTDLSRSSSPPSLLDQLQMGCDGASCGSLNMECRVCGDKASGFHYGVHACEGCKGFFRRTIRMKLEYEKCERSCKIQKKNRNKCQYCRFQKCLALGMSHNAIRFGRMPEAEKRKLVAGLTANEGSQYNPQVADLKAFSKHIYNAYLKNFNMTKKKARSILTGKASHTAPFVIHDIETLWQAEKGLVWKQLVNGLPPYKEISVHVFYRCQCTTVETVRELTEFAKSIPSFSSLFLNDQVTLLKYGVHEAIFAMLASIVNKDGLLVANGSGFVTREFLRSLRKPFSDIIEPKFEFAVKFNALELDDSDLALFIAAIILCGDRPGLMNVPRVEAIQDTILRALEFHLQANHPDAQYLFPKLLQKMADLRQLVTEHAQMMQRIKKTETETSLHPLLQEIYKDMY
Method in brief: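 HEK293H UAS-bla, PPARd; agonist L165041 300 nM final with cpd in DMSO; 37 C 17 h; FRET substrate, RT 2 h; fluorescence intensity.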

[17] = biological target: Peroxisome proliferator-activated receptor gamma (Homo sapiens) (UniProt P37231); assay: qHTS assay to identify small molecule agonists of the peroxisome proliferator-activated receptor gamma (PPARg) signaling pathway (AID 743094; active = well fitted activation curve with a large enough effect in the signal ratio in the repeat runs, not every such curve was filed as active; the % refers to the signal ratio)
Chain of Peroxisome proliferator-activated receptor gamma (Homo sapiens) (P37231 whole entry, looked up): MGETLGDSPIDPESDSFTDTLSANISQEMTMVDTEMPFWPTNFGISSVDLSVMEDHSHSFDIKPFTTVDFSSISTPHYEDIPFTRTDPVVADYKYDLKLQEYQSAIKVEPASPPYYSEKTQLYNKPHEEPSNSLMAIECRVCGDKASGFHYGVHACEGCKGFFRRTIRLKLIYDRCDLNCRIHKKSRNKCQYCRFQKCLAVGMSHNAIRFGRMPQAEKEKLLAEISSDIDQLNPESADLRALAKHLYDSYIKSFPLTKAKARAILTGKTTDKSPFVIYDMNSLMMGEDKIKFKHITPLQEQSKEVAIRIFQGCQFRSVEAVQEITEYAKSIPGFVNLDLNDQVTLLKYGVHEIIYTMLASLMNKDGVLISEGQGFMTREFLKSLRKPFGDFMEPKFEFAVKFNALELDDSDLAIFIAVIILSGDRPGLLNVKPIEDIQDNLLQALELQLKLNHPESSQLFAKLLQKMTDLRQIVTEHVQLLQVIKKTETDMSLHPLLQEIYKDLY
Method in brief: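 Compounds dissolved in DMSO were added to PPARg UAS-bla HEK293H cells for 17 h at 37C, and reporter expression was quantified by fluorescence intensity after 1 h with LiveBLAzer B/G FRET substrate.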

[18] = biological target: Peroxisome proliferator-activated receptor delta (Homo sapiens) (UniProt Q03181); assay: qHTS assay to identify small molecule agonists of the peroxisome proliferator-activated receptor delta (PPARd) signaling pathway (AID 743212; calls by dose curve)
Method in brief: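 Quantitative high-throughput agonist screen in a HEK293H beta-lactamase reporter line under UAS control. Compounds in DMSO, at 37 C. Fluorescence read after 2 h with FRET substrate at room temperature.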

[19] = biological target: Bile acid receptor (Homo sapiens) (UniProt Q96RI1); assay: qHTS assay to identify small molecule antagonists of the farnesoid-X-receptor (FXR) signaling pathway (AID 743217; active = well fitted inhibition curve with a large enough effect in the signal ratio in the repeat runs, not every such curve was filed as active; the % refers to the signal ratio)
Method in brief: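 GeneBLAzer FXR-UAS-bla HEK 293T, CDCA-stimulated (50 uM final). Compound treatment 16 h, 37 °C. Detection: beta-lactamase cleavage of B/G FRET substrate, fluorescence.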

[20] = biological target: Peroxisome proliferator-activated receptor gamma (Homo sapiens) (UniProt P37231); assay: qHTS assay to identify small molecule antagonists of the peroxisome proliferator-activated receptor gamma (PPARg) signaling pathway (AID 743191; calls by dose curve; note: series mostly up to about 63 µM; nearly all actives have a fitted effect of over 30% in size)
Method in brief: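 GeneBLAzer PPARg UAS-bla HEK293H cells, 5 h post-plating, exposed to compounds 17 h at 37C. LiveBLAzer B/G FRET substrate added for 1 h at room temperature; beta-lactamase reporter read by fluorescence intensity.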

C[C@]12C=CC3=C4CCC(=O)C=C4CC[C@H]3[C@@H]1CC[C@@H]2O
Potency [1]: inactive
Potency [2]: inactive
Potency [3]: inactive
Potency [4]: inactive
Potency [5]: 6.07 µM (active)
Potency [6]: inactive
Potency [7]: inactive
Potency [8]: inactive
Potency [9]: inactive
Potency [10]: inactive

FC(Cl)(Cl)C(F)(Cl)Cl
Potency [1]: inactive
Potency [3]: inactive
Potency [4]: inactive
Potency [5]: inactive
Potency [6]: inactive
Potency [11]: inactive
Potency [8]: inactive
Potency [12]: inactive
Potency [9]: inactive
Potency [10]: inactive
outcome [13]: inactive
Potency [14]: inactive

O=[N+]([O-])/C=C/c1ccccc1
Potency [1]: 31.1 µM (active) and 54.5 µM (active)
Potency [3]: inactive
Potency [4]: 31.4 µM (active) and 24.5 µM (active)
Potency [6]: 22 µM (active) and 15.4 µM (active)
Potency [7]: inactive
Potency [8]: 14 µM (active) and 17.4 µM (active)
Potency [12]: 44.4 µM (active)
Potency [9]: 19.8 µM (active) and 15.5 µM (active)
outcome [15]: inactive
Potency [10]: 19.8 µM (active) and 38.9 µM (active)
outcome [13]: inactive
Potency [14]: inactive

Nc1ccccc1C(=O)OCC(O)CO (stereo not given)
Potency [4]: inactive
Potency [5]: inactive
Potency [6]: inactive
Potency [7]: inactive
Potency [11]: inactive
Potency [8]: inactive
Potency [12]: inactive
Potency [16]: inactive
Potency [10]: inactive
Potency [14]: inactive

CNC(=O)Oc1cccc(N=CN(C)C)c1
Potency [1]: inactive
Potency [3]: inactive
Potency [17]: inactive
Potency [4]: inactive
Potency [6]: inactive
Potency [7]: inactive
Potency [8]: inactive
outcome [18]: inactive
Potency [16]: inactive
Potency [19]: inactive
Potency [9]: inactive
Potency [10]: inactive
Potency [14]: inactive

C#CC(O)(C=CCl)CC (stereo not given)
Potency [20]: inactive
Potency [4]: inactive
Potency [5]: inactive
Potency [6]: inactive
Potency [7]: inactive
Potency [8]: inactive
outcome [18]: inactive
Potency [12]: inactive
Potency [16]: inactive
Potency [19]: inactive
Potency [9]: inactive
outcome [15]: inactive
Potency [10]: inactive
outcome [13]: inactive
Potency [14]: inactive

CC(C)(C)OOC(C)(C)CCC(C)(C)OOC(C)(C)C
Potency [3]: inactive
Potency [4]: inactive
Potency [5]: inactive
Potency [6]: inactive
Potency [7]: inactive
Potency [8]: inactive
Potency [12]: inactive
Potency [9]: inactive
Potency [10]: inactive
outcome [13]: inactive

CCOc1cccc(C2(N3CCN(c4ccccc4)CC3)CCC(C)CC2)c1 (stereo not given)
Potency [1]: inactive
Potency [3]: inactive
Potency [17]: inactive
Potency [4]: inactive
Potency [5]: inactive
Potency [6]: inactive
Potency [7]: inactive
Potency [8]: inactive
outcome [18]: inactive
Potency [12]: inactive
Potency [16]: inactive
Potency [9]: inactive
Potency [10]: inactive
outcome [13]: inactive
Potency [14]: inactive

O=C(O)C(F)(F)C(F)(F)C(F)(F)C(F)(F)C(F)(F)F
Potency [2]: inactive
Potency [17]: inactive
Potency [4]: inactive
Potency [5]: inactive
Potency [6]: inactive
Potency [7]: inactive
Potency [11]: inactive
Potency [8]: inactive
Potency [12]: inactive
Potency [16]: inactive
Potency [9]: inactive
Potency [10]: inactive
outcome [13]: inactive
Potency [14]: inactive

c1ccc2c(c1)-c1cccc3cccc-2c13
Potency [1]: inactive
Potency [3]: inactive
Potency [4]: inactive
Potency [5]: inactive
Potency [6]: inactive
Potency [7]: inactive
Potency [11]: inactive
Potency [8]: inactive
Potency [12]: inactive
Potency [9]: inactive
Potency [10]: inactive
outcome [13]: inactive
Potency [14]: inactive

CN1C[C@H](C(=O)N[C@]2(C)O[C@@]3(O)[C@@H]4CCCN4C(=O)[C@H](Cc4ccccc4)N3C2=O)C=C2c3cccc4[nH]cc(c34)C[C@H]21
Potency [1]: inactive
Potency [3]: 21.8 µM (active) and inactive
Potency [17]: inactive
Potency [4]: inactive
Potency [6]: inactive
Potency [7]: inactive
Potency [8]: inactive
Potency [12]: inactive
Potency [9]: inactive
outcome [15]: inactive
Potency [10]: inactive

CC(CC(C(N)=O)(c1ccccc1)c1ccccc1)N(C)C (stereo not given)
Potency [4]: inactive
Potency [6]: inactive
Potency [7]: inactive
Potency [11]: inactive
Potency [8]: inactive
outcome [18]: inactive
Potency [12]: inactive
Potency [16]: inactive
Potency [9]: inactive
Potency [10]: inactive
outcome [13]: inactive
Potency [14]: inactive

CC(C)(C)NCC(O)c1cc(Cl)c(N)c(C(F)(F)F)c1 (stereo not given)
Potency [2]: inactive
Potency [17]: inactive
Potency [20]: inactive
Potency [4]: inactive
Potency [5]: inactive
Potency [7]: inactive
Potency [11]: inactive
Potency [8]: inactive
outcome [18]: inactive
Potency [12]: inactive
Potency [16]: inactive
Potency [9]: inactive
Potency [10]: inactive
outcome [13]: inactive
Potency [14]: inactive

O=S(=O)(Cl)Cl
Potency [2]: inactive
Potency [3]: inactive
Potency [17]: inactive
Potency [4]: inactive
Potency [5]: inactive
Potency [6]: inactive
Potency [7]: inactive
Potency [11]: inactive
Potency [8]: inactive
Potency [9]: inactive
outcome [13]: inactive
Potency [14]: inactive

CCCCCCCCP(=O)(O)O
Potency [1]: inactive
Potency [3]: inactive
Potency [4]: inactive
Potency [6]: inactive
Potency [7]: inactive
Potency [8]: inactive
Potency [12]: inactive
Potency [16]: inactive
Potency [10]: inactive
outcome [13]: inactive
Potency [14]: inactive

Cc1nc2ccccc2c(=O)n1-c1ccccc1Cl
Potency [2]: inactive
Potency [3]: 47.5 µM (active)
Potency [17]: inactive
Potency [20]: inactive
Potency [4]: inactive
Potency [6]: inactive
Potency [7]: inactive
Potency [8]: inactive
Potency [12]: inactive
Potency [9]: inactive
Potency [10]: inactive
Potency [14]: inactive

CC(Cc1ccccc1)NCc1ccccc1Cl (stereo not given)
Potency [1]: inactive
Potency [3]: inactive
Potency [17]: inactive
Potency [20]: inactive
Potency [4]: inactive
Potency [6]: inactive
Potency [7]: inactive
Potency [11]: inactive
outcome [18]: inactive
Potency [12]: inactive
Potency [16]: inactive
Potency [10]: inactive
outcome [13]: inactive
Potency [14]: inactive

Cc1nnc(-c2ccccc2)c(=O)n1N
Potency [1]: inactive
Potency [3]: inactive
Potency [17]: inactive
Potency [4]: inactive
Potency [5]: inactive
Potency [7]: inactive
Potency [11]: inactive
Potency [8]: inactive
outcome [18]: inactive
Potency [12]: inactive
Potency [16]: inactive
Potency [19]: inactive
Potency [9]: inactive
Potency [10]: inactive
